Where only a bound is given, the exact number is not on record here.

From the supplement of paper PMC10338343 come the findings set out here.
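Note: 1 nM active piRISC with 0.1 nM target library at 33 °C single turnover.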

The test system of the experiment is MILI (PIWIL2) piRISC loaded with L1MC piRNA (26 nt). The experiment can be described thus: pre-steady-state target cleavage rate (min^-1); guide: L1MC piRNA 5'p-UAACUAAAUACUAUGCAAGCUGUAGG; MIWI and MILI are mouse PIWI proteins and EfPiwi is from a freshwater sponge; tags in brackets are library labels; higher = faster piRNA-guided slicing of the target. The following applies: auxiliary factor: none (no GTSF1). Put shortly:
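At 33 °C in HEPES–potassium acetate buffer, a transcribed, DNA-blocked target RNA library […] was exposed for 0–8 or 0–960 min to 1 nM active affinity-purified piRISC carrying a single synthetic guide, with or without 500 nM GTSF1 partner protein. Uncleaved targets were sequenced and normalised to depth and to weakly complementary targets. With three trials pooled and k3 capped at 0.0001 min^-1, a burst-and-steady-state fit produced the pre-steady-state cleavage rate.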
Regarding UCCUGGAUGUCGAUGCAUUGUAAUUAGUUA, the “pre-steady-state target cleavage rate” value is under 0.0001.
With UCCUGGAUGUCGAACCAUAGUCAUUUAGUUA, the “pre-steady-state target cleavage rate” value is under 0.0001.
Take UCCUGGAUGUCGAACGAUGAGUAUUUAGUUA: the “pre-steady-state target cleavage rate” value was under 0.0001.
For UCCUGGAUGUCGAACGUUACUUUUUAGUUA the value was under 0.0001; for UCCUGGUACAGCUUCGUUAGUAUUUAGAAA, under 0.0001.
With UCCUGGAUGUCGAACGAUAGUAUUUACAUA, the “pre-steady-state target cleavage rate” value was under 0.0001.
For UCCUGGAUGUCGAACGAUAGUAUGUUAGUUA the value was under 0.0001.
